Where “and” joins values, the source holds several entries; their conditions need not be identical. Equal values may be shown once. Records with an inconclusive call do not appear. A number with no mark means an inactive call. Calls of active or inactive are those of the source. Calls follow the shape of the dose curve; as a rule, active = well fitted curve in the direction sought with a large enough effect; inconclusive = small, poorly fitted or top-dose-only effect, or another doubt; inactive = no such curve, though single readings can be large; an effect the other way counts as inactive or inconclusive.

Here are results for six compounds from PubChem BioAssay (NCATS).

In one experiment the test system is TAB113. The experiment in a line: qHTS profiling for inhibitors of Plasmodium falciparum proliferation (AID 504749). Also: nearly all actives have a fitted effect of over 60% in size. Also: potency is read from the fitted curve at half-maximal effect. To be noted: P. falciparum in erythrocytes, SYBR Green DNA, 72 h; series mostly up to 28.7 µM. An outline of the steps:
(§1)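 P. falciparum-infected erythrocytes (0.3% parasitemia, 2.5% hematocrit final) were exposed to compounds for 72 h at 37 C in 5% CO2, then lysed with SYBR Green buffer overnight at room temperature; parasite DNA fluorescence was normalized to artemisinin and DMSO controls.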
(qHTS replaces the single test concentration by a dilution series.)

In another experiment the test system is TAB165. The description is as above. The following applies: P. falciparum in erythrocytes, SYBR Green DNA, 72 h; series mostly up to 28.7 µM. An outline of the steps:
as §1

A further experiment relates to W2. The experiment is described as above. To be noted: P. falciparum in erythrocytes, SYBR Green DNA, 72 h; series mostly up to 28.7 µM. An outline of the steps: as §1
A further experiment relates to CRL-7250. The experiment is described as follows: Cytotoxic Profiling of Annotated Libraries Using Quantitative High-Throughput Screening (AID 1296008). Also: nearly all actives have a fitted effect of over 60% in size. Also: potency is read from the fitted curve at half-maximal effect. As to max response: % is scaled to controls: 0 for no effect and ±100 for the full control effect. The following applies: Five cell lines viability, CellTiter-Glo ATP luminescence, 48-72 h; max response: active compounds read low. An outline of the steps: (§2)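 Compounds were pin-transferred onto cells and incubated 48 or 72 hr at 37 degree Celsius, 95% humidity. CellTiter-Glo was added, plates sat 10 min at room temperature, then ATP-coupled luminescence was imaged as the viability read-out.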
Background: ATP-based viability assays read luminescence as a measure of living cells.

A further experiment relates to HEK293. Described as above. The following applies: Five cell lines viability, CellTiter-Glo ATP luminescence, 48-72 h; max response: active compounds read low. An outline of the steps: as §2
In experiment [1] the test system is HaCat. The description is as above. The following applies: Five cell lines viability, CellTiter-Glo ATP luminescence, 48-72 h; max response: active compounds read low. In short, it runs like this:
as §2

A further experiment relates to KB-3-1. Described as above. To be noted: Five cell lines viability, CellTiter-Glo ATP luminescence, 48-72 h; max response: active compounds read low. An outline of the steps: as §2
The subject of experiment [2] is NIH3T3. Described as above. To be noted: Five cell lines viability, CellTiter-Glo ATP luminescence, 48-72 h; max response: active compounds read low. An outline of the steps: as §2
In the next experiment the test system is MCC-13. The experiment in a line: qHTS assay to identify novel small-molecules to repurpose for Merkel cell carcinoma treatment (AID 1296009). Also: nearly all actives have a fitted effect of over 60% in size. Also: potency is read from the fitted curve at half-maximal effect. As to activity change, negative = cytotoxicity: % is scaled to controls: 0 for no effect and ±100 for the full control effect. The following applies: MCC and control cell lines, CellTiter-Glo viability, 72 h; series mostly up to 46 µM. An outline of the steps: (§3)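 Cells exposed to NPC (8-point) and MIPE (11-point) compound dilutions for 72 hr at 37 degree celsius; viability read by CellTiter-Glo luminescence, normalized to no-cell and DMSO in-plate controls.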

A further experiment has as its system MCC-26. The experiment is described as above. The following applies: MCC and control cell lines, CellTiter-Glo viability, 72 h; series mostly up to 46 µM. An outline of the steps:
as §3

A further experiment concerns MKL-1. The experiment is described as above. To be noted: MCC and control cell lines, CellTiter-Glo viability, 72 h; series mostly up to 46 µM. In short, it runs like this:
as §3

A further experiment has as its system MKL-2. The description is as above. To be noted: MCC and control cell lines, CellTiter-Glo viability, 72 h; series mostly up to 46 µM. An outline of the steps:
as §3

The next experiment relates to UISO. The experiment is described as above. To be noted: MCC and control cell lines, CellTiter-Glo viability, 72 h; series mostly up to 46 µM. An outline of the steps: as §3
The test system of another experiment is WaGa. The experiment is described as above. To be noted: MCC and control cell lines, CellTiter-Glo viability, 72 h; series mostly up to 46 µM. An outline of the steps:
as §3

A further experiment has as its system C33A. The experiment in a line: Primary qHTS to identify gynecologic anti-cancer compounds using libraries of approved drugs and bioactive compounds (AID 1345084). Also: % is scaled to controls: 0 for no effect and ±100 for the full control effect; nearly all actives have a fitted effect of over 55% in size. The following applies: Gynecologic cancer cell panel viability, ATPlite luminescence, 48 h; series mostly up to 57.5 µM. In short, it runs like this:
(§4)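 Measured: luminescence after ATPlite addition (15 min, RT). Exposure: 48 h, 37 C, 5% CO2.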

The subject of a further experiment is CAOV3. The experiment is described as above. The following applies: Gynecologic cancer cell panel viability, ATPlite luminescence, 48 h; series mostly up to 57.5 µM. An outline of the steps:
as §4

Another experiment has as its system CASKI. Described as above. The following applies: Gynecologic cancer cell panel viability, ATPlite luminescence, 48 h; series mostly up to 57.5 µM. An outline of the steps: as §4
Experiment [3] deals with NIH3T3. The experiment is described as follows: qHTS assay to identify novel small-molecules to repurpose for Merkel cell carcinoma treatment (AID 1296009). Also: nearly all actives have a fitted effect of over 60% in size. Also: potency is read from the fitted curve at half-maximal effect. As to activity change, negative = cytotoxicity: % is scaled to controls: 0 for no effect and ±100 for the full control effect. To be noted: MCC and control cell lines, CellTiter-Glo viability, 72 h; at 44.8 µM (top of the series) unless noted. In short, it runs like this:
as §3

The next experiment deals with HEK293T. The description is as above. To be noted: MCC and control cell lines, CellTiter-Glo viability, 72 h; at 44.8 µM (top of the series) unless noted. In short, it runs like this:
as §3

Experiment [4] concerns HACAT. The description is as above. The following applies: MCC and control cell lines, CellTiter-Glo viability, 72 h; at 44.8 µM (top of the series) unless noted. An outline of the steps: as §3

Turning to `CC[N+](CC)(CCNC(=O)C(=O)NCC[N+](CC)(CC)Cc1ccccc1Cl)Cc1ccccc1Cl`, the Potency was 3.16 µM (active) with TAB113, 1.26 µM (active) in the experiment on TAB165 and 1.2 µM (active) in the experiment on W2. Also, the result with CRL-7250 was inactive. For the same compound, the max response in the experiment with HEK293 is 2.37%; in the experiment with HaCat [1], -1.93%; in the experiment on KB-3-1, -5.89%; in the experiment on NIH3T3 [2], 3.32%. For the same compound, the Potency result with MCC-13, with MCC-26, in the experiment on MKL-1, with MKL-2, in the experiment on UISO and in the experiment with WaGa was “inactive” throughout. Besides, the Potency entry with C33A, with CAOV3 and in the experiment with CASKI was “inactive” each time.

For `NC[C@H]1O[C@H](O[C@H]2[C@H](O[C@@H]3O[C@H](CO)[C@@H](O)[C@H]3O)C(O)[C@H](N)C[C@@H]2N)[C@H](N)[C@@H](O)[C@@H]1O` (stereo partly drawn), the max response with CRL-7250 was -0.227%; in the experiment with HEK293, 0.11%; in the experiment with HaCat [1] it was -0.678%; in the experiment on KB-3-1, -2.19%. Besides, the compound was called inactive in the experiment on NIH3T3 [2]. For the same compound, the activity change, negative = cytotoxicity is 8.98% [at 9.22 µM] with MCC-13; 5.57% [at 9.22 µM] in the experiment with MCC-26; 2.77% [at 9.22 µM] in the experiment with MKL-1; -8.12% [at 9.22 µM] in the experiment on MKL-2; 20% [at 9.22 µM] with UISO; 13.9% [at 9.22 µM] in the experiment with WaGa. The values for the activity change, negative = cytotoxicity with C33A, with CAOV3 and with CASKI were 11.5% [at 11.6 µM], -25.7% [at 11.6 µM] and 15.2% [at 11.6 µM], respectively. Also, in the experiment on NIH3T3 [3], the outcome was “inactive [at 9.27 µM]”.

On to `OCc1ccccc1O`, for which the Potency entry with TAB113, in the experiment on TAB165, in the experiment on MCC-13, in the experiment with MCC-26, in the experiment with MKL-1 and in the experiment with MKL-2 was “inactive” each time. Further, the Potency result with UISO, in the experiment with WaGa, in the experiment with C33A and with CASKI was “inactive” each time. Besides, the max response is 2.81% with CRL-7250, -18.5% in the experiment on HaCat [1], -3.85% in the experiment on KB-3-1 and 3.42% in the experiment with NIH3T3 [2]. The compound was called inactive in the experiment on HEK293 and in the experiment on HEK293T.

Turning to `COC(=O)C1=C(C)NC(C)=C(C(=O)O[C@@H]2CCCN(Cc3ccccc3)C2)[C@@H]1c1cccc([N+](=O)[O-])c1`, the Potency in the experiment with CRL-7250 was 15 µM (active); in the experiment with HEK293 it was 11.9 µM (active) and 8.2 µM (active); in the experiment with WaGa, 26.6 µM (active). For the same compound, the max response with HaCat [1] was -9.72%; in the experiment with KB-3-1, 7.74%; with NIH3T3 [2], -11.8% and -29.4%. Besides, the Potency result in the experiment with MCC-13, with MCC-26, with MKL-1, in the experiment with C33A, in the experiment on CAOV3 and in the experiment on CASKI was “inactive” throughout.

As to `CCn1cc(C(=O)O)c(=O)c2cnc(N3CCCC3)nc21`, the Potency entry in the experiment on TAB113, with TAB165 and in the experiment with W2 was “inactive” throughout. The max response in the experiment with CRL-7250 is 4.85%; in the experiment with HEK293, 1.04%; in the experiment on HaCat [1], -10.2%; in the experiment with KB-3-1, 8.93%; in the experiment with NIH3T3 [2] it was -2.06%. Further, the activity change, negative = cytotoxicity in the experiment on MCC-13 is 5.05% [at 9.22 µM]; in the experiment with MCC-26 it was -5.4% [at 9.22 µM]; with MKL-1, 1.32% [at 9.22 µM]; with MKL-2, 14.9% [at 9.22 µM]; in the experiment with UISO, 12.1% [at 9.22 µM]; in the experiment on WaGa, 0.34% [at 9.22 µM]. For the same compound, the activity change, negative = cytotoxicity in the experiment on C33A was -2.2% [at 11.6 µM]; in the experiment on CAOV3 it was -1.93% [at 11.6 µM]; in the experiment with CASKI, 15.2% [at 11.6 µM].

`NC(CS)C(=O)O` (stereo not drawn): the Potency in the experiment with TAB113 was 10 µM (active); in the experiment on W2 it was 4.26 µM (active). Besides, the compound was classed as inactive in the experiment with CRL-7250, in the experiment with HaCat [1] and in the experiment on HACAT [4]. Besides, the max response in the experiment with HEK293 is -10%; in the experiment with KB-3-1 it was -0.484%; with NIH3T3 [2] it was -3.73%. For the same compound, the Potency result with MCC-13, in the experiment on MCC-26, with MKL-1, with MKL-2, with UISO and with WaGa was “inactive” throughout. In addition, the Potency entry in the experiment on C33A and with CASKI was “inactive” throughout.
